# Screens as filed in PubChem BioAssay.
# PD-1 reverse act – activators reversing PD-1 mediated T-cell inhibition, primary screen, luminescence, primary human CD4 T cells, PD-L1 beads; CellTiter-Glo 96 h; activation, % (no concentration beside the values); 29,000 tested, under 10 active; AID 2316, 2010; call rule not given here;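 further: 0% = median vehicle wells and 100% = positive control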
# YB-1 expr inh – inhibitors of YB-1 gene expression, primary screen, cell-based, fluorescence; U2OS, qRT-PCR YB-1 vs CDIP delta delta Cp, 16 h; stronger effect = higher value; zero = DMSO, each unit about twofold; delta delta Cp (YB-1 minus CDIP) (concentration not given with the values); 30,000 tested, 0.37% active; AID 434959, 2010;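 active means delta delta Cp rounded down to an integer at or above 3, about 3 SD of DMSO wells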;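 further: higher means less YB-1 transcript or more CDIP transcript relative to DMSO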
# ROS inducer – ROS inducers in U2OS cancer cells, primary screen, cell-based, H2DCF-DA fluorescence; U2OS ROS induction; ROS induction (% of piperlongumine), % at 10 µM; 46,000 tested, 2% active; AID 624156, 2012; in the data active means ROS induction above about 79%, passing the limit was not always enough;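 further: 0% = DMSO vehicle median and 100% = reference compound median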
# Starred values were filed as active, the others as inactive; . = no result shown. This is a sample that favours compounds with a hit; in the whole collection about 2.1% have one here.
SMILES,PD-1 reverse act,YB-1 expr inh,ROS inducer
Cc1cc2nc(SCc3ccccc3C#N)[nH]c2cc1C,0,.,127*
[N-]=[N+]=NCc1ccccc1C[C@@]1(C(=O)N2CCCCC2)N=C(c2ccc(OCCCO)cc2)O[C@@H]1c1ccccc1,.,0.036,53
C[C@@H]1CCCCO[C@@H](CN(C)C(=O)Nc2ccc3c(c2)OCO3)[C@@H](C)CN([C@H](C)CO)C(=O)c2cc(NC(=O)NC3CCCCC3)ccc2O1,0,-0.86,121*
C[C@@H]1CN([C@@H](C)CO)C(=O)c2cc(NC(=O)Cc3ccccc3)ccc2O[C@@H]1CN(C)Cc1ccc(Cl)c(Cl)c1,-2,-0.059,57
O=C(NCc1cccnc1)c1cnn2c(C(F)F)cc(C3CC3)nc12,-3,.,18
CC(C)NC(=O)N(C)C[C@H]1Oc2c(NC(=O)Nc3ccc4c(c3)OCO4)cccc2C(=O)N([C@@H](C)CO)C[C@H]1C,1,0.061,90*
CCn1c(SCC(=O)Nc2ccc(Cl)cc2Cl)nnc1-c1cccc(Cl)c1,-1,.,8
Cc1ccc(S(=O)(=O)Nc2ccc3c(c2)C(=O)N([C@H](C)CO)C[C@H](C)[C@H](CN(C)C(=O)c2ccncc2)OCCCC[C@@H](C)O3)cc1,.,0.22,108*
O=C(CCCCC(=O)N/N=C/c1ccoc1)NO,.,-0.11,-1
C[C@H](CO)N1C[C@H](C)[C@H](CN(C)S(=O)(=O)c2ccc(Cl)cc2)Oc2ccc(NC(=O)c3ccncc3)cc2CC1=O,1,0.2,102*
COc1cccc(CN(C)C[C@H]2OCc3cnnn3CCCC(=O)N([C@@H](C)CO)C[C@H]2C)c1,.,0.62,125*
C[C@H]1CN([C@@H](C)CO)C(=O)Cc2cc(NC(=O)CCN3CCOCC3)ccc2O[C@H]1CN(C)Cc1ccc(Cl)c(Cl)c1,1,0.23,-3
COc1ccc(CNC(=O)c2cc3c(=O)oc4ccccc4c3s2)cc1,.,.,-22
Cc1ccc(-c2cc(C(F)F)n3ncc(C(=O)NCc4cn(C)nc4C)c3n2)cc1,-8,.,135*
CCc1ccccc1NC(=O)C(Cc1ccccc1)N1C(=O)c2ccccc2C1=O (centres undefined),.,.,-12
C[C@@H]1CN([C@@H](C)CO)C(=O)c2cccc(N(C)C)c2O[C@@H]1CN(C)Cc1ccc2c(c1)OCO2,1,12*,-7
CC(C)CCNC(=O)c1ccc2nc(-c3cccs3)c(-c3cccs3)nc2c1,.,.,-1
C[C@@H]1CN([C@H](C)CO)C(=O)c2cccc(NC(=O)Nc3cccc4ccccc34)c2O[C@H]1CN(C)S(=O)(=O)c1ccc(F)cc1,-2,0.13,111*
Cc1nc(C2C(=O)c3ccc(O)c(O)c3OC2C(F)(F)F)cs1 (centres undefined),1,-0.015,-5
COC(=O)c1sc2nc(-c3ccccc3)nc(Nc3nc(C)cc(C)n3)c2c1C,2,.,.
COc1ccc([Si](C)(C)[C@H]2[C@H](CCn3cc([C@H](O)c4ccccc4)nn3)O[C@@]3(C(=O)N(Cc4cccc(N5CCC5=O)c4)c4ccccc43)[C@@H]2C)cc1,.,0.037,61
CC(=O)NC(=O)C1C=C2C=CC=CC2OC1=Nc1ccc(Cl)cc1 (centres undefined),.,.,16
c1ccc(-n2ncc3c(N4CCc5ccccc54)ncnc32)cc1,3,0.26,-4
C[C@@H]1CN([C@H](C)CO)C(=O)c2cc(NC(=O)c3ccncc3)ccc2O[C@@H]1CN(C)S(=O)(=O)c1cccs1,0,0.024,-4
O=C(OC[C@H]1O[C@@H](Oc2ccc(O)cc2)[C@H](O)[C@@H](O)[C@@H]1O)c1ccc(O)cc1,.,0.42,-3
SMILES,PD-1 reverse act,YB-1 expr inh,ROS inducer
CCn1c(SCC(=O)Nc2ccccc2)nc2ccc(I)cc2c1=O,-1,.,109*
COc1cc(OC)cc(-c2nnc(SCc3cccc(C(=O)O)c3)o2)c1,2,.,23
O=c1oc2cc(O)ccc2cc1-c1nc2ccccc2s1,.,.,149*
O=C1/C(=C/c2ccc3ccccc3c2)COc2ccccc21,-20,-0.22,103*
C[C@H]1CN([C@@H](C)CO)C(=O)c2cc(NC(=O)Cc3cn(C)c4ccccc34)ccc2O[C@H]1CN(C)Cc1ccc(-c2ccccc2)cc1,-2,-0.3,18
C[C@H](CO)N1C[C@H](C)[C@H](CN(C)S(C)(=O)=O)Oc2ccc(NC(=O)Nc3ccc4c(c3)OCO4)cc2CC1=O,.,-0.22,-6
CCN(C(=O)c1cnccc1C(F)(F)F)c1nc2cc(Cl)ccc2s1,0,-0.011,6
C[C@H](CO)N1C[C@H](C)[C@H](CN(C)Cc2ccc(C(F)(F)F)cc2)Oc2c(NC(=O)Nc3ccc4c(c3)OCO4)cccc2C1=O,-4,0.21,13
COCCOC(=O)N1C(=O)[C@@]2(c3cc(C#Cc4ccc(OC)cc4)ccc31)[C@H](c1ccccc1OCCO)N1[C@H](c3ccccc3)[C@H](c3ccccc3)OC(=O)[C@H]1[C@@H]2C(=O)NC[C@H](O)c1ccccc1,.,-0.57,22
O=C(O)CC(Cc1ccccc1)C(=O)Nc1ccc(Cl)c(Cl)c1 (centres undefined),0,.,6
COC(=O)c1ccccc1NC(=O)Cn1c(C(F)(F)F)nc2ccccc21,2,.,-4
Cc1ccc(S(=O)(=O)Nc2cccc3c2O[C@H](CN(C)Cc2ccc(Oc4ccccc4)cc2)[C@H](C)CN([C@H](C)CO)C3=O)cc1,-1,0.093,125*
C[C@@H]1CN([C@H](C)CO)C(=O)c2cccc(NC(=O)CCCCCC(=O)Nc3ccccc3N)c2O[C@@H]1CN(C)CC1CC1,2,-0.0057,-4
C[C@H]1CN([C@@H](C)CO)C(=O)c2cccc(NC(=O)CCCCCC(=O)Nc3ccccc3N)c2O[C@@H]1CN(C)CC1CC1,-1,0.17,124*
C[C@H](CO)N1C[C@H](C)[C@@H](CN(C)Cc2ccc(C(=O)Nc3ccccc3N)cc2)Oc2ccc(NC(=O)CCN3CCOCC3)cc2C1=O,0,-0.3,-1
COC(=O)C[C@H]1C(C)(C)[C@H](OC(C)=O)[C@]2(O)CC3=C4CC(=O)O[C@@H](c5ccoc5)[C@]4(C)CCC3[C@@]1(C)C2=O (some centres undefined),-1,8*,3
Cc1cccc(C)c1NC(=O)C1(N(C)C(=O)CSc2nc3ccccc3o2)CCCCC1,.,.,0
